Test results as given in PubChem BioAssay.
Several values for one entry are separate records, joined by “and”; a condition that tells them apart may be missing. Equal values may be shown once. Activity calls are given as the source filed them.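 Rule for the calls, unless noted: active = compounds lowering colon cancer cell viability after pretreatment blocking the GSK3B kinase; inactive = the rest.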

Key:
[1] = stimulators of nuclear beta-catenin in C2C12, primary screen, imaging, WNT3A-conditioned medium, mouse C2C12, NPC library (AID 1117326; in the data active = nuclear beta-catenin stimulation mostly above about 4.2%, no sharp cut-off; inactive = mostly below about 10%; note: reference of the scale not given here); settings: stronger effect = higher value
[2] = stimulators of insulin release from INS-1E, primary screen, cell-based, 5 mM glucose, NPC library (AID 1117329;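 active = compound raises insulin release from rat beta cells at 5 mM glucose, no numeric limit stated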; note: reference of the scale not given here); settings: rat INS-1E insulin secretion, at 10 µM, stronger effect = higher value
[3] = growth inhibition of GSK3B-pretreated HCT116 cells – cell-based, CellTiter-Glo, 0.2 to 20 µM (AID 1117336); settings: HCT116 viability after GSK3B inhibitor, at 20 µM, stronger effect = higher value
[4] = inhibition of endothelial tube formation, primary screen, imaging, VEGF stimulated, CD31 staining, tube area, NPC library (AID 1117340;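 active = compound that reduces growth-factor-driven endothelial tube area in a mixed cell culture, no cutoff stated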); settings: VEGF-stimulated ADSC/ECFC co-culture, at 10 µM, stronger effect = higher value
[5] = glucagon-like peptide 1 release enhancers, primary assay, NCI-H716 cell line, NPC library (AID 1117341;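 active = compound raises GLP1 secretion from the human gut endocrine cells, with no numeric limit stated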; note: reference of the scale not given here); settings: NCI-H716 cells, at 10 µM, stronger effect = higher value
[6] = HCT116 colon cancer cell growth inhibition, primary screen, CellTiter-Glo luminescence, NPC library (AID 1117342;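 active = compounds that lower survival of HCT116 colon cancer cells in the luminescence readout, no numeric limit stated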); settings: at 20 µM (top of the series)
[7] = CellTiter-Glo luminescent readout of SW480 viability loss, NPC library primary (AID 1117343;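 active = compounds that lower viability of the colon cancer cells in the luminescence readout, with no numeric limit stated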); settings: CellTiter-Glo luminescence; at 20 µM (top of the series)
[8] = decreased DLD-1 cellular survival, CellTiter-Glo luminescent readout, NPC compound collection, primary HTS (AID 1117346;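 active = compounds that lower survival of DLD-1 colon cancer cells in the luminescence readout, no cutoff given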); settings: DLD-1 viability, CellTiter-Glo luminescence; at 20 µM (top of the series)
[9] = biological target: 6-phosphogluconate dehydrogenase, decarboxylating (Homo sapiens) (UniProt P52209); assay: 6PGD enzyme inhibitors, primary screen, biochemical, human, recombinant enzyme, NADPH absorbance (AID 1159550;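 active = at least 20% inhibition of 6-phosphogluconate dehydrogenase activity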); settings: recombinant 6PGD, NADPH absorbance 341 nm; at 10 µM; stronger effect = higher value
Sequence of 6-phosphogluconate dehydrogenase, decarboxylating (Homo sapiens) (P52209 whole entry, looked up): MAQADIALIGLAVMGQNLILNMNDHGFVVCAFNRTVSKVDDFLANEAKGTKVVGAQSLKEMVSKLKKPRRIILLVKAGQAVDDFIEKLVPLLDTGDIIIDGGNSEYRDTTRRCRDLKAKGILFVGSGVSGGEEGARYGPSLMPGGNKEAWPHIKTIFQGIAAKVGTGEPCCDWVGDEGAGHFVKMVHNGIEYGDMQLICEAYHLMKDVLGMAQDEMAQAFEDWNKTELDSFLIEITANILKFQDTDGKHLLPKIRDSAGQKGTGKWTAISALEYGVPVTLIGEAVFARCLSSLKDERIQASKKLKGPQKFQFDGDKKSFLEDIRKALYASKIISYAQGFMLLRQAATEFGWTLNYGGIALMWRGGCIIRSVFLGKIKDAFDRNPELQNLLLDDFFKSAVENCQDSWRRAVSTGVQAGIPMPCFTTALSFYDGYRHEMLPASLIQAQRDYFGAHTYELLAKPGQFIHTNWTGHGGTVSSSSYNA

[10] = liver-stage malaria parasite growth inhibition, primary screen, cell-based, HepG2, luciferase luminescence, HepG2 viability (AID 624349; in the data active = parasite load remaining mostly below about 12%, no sharp cut-off; inactive = mostly above about 10%;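 note: 100% = mean of DMSO negative control wells on the same plate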); settings: P. berghei liver stage in HepG2, luciferase luminescence, concentration not given here; parasite load remaining: stronger effect = lower value; viability: measured here: HepG2 viability without parasites

Row | Structure (SMILES) | nuclear beta-catenin stimulation ([1]; at 10 µM) | nuclear beta-catenin stimulation ([1]; stimulation, at 2 µM) | insulin secretion stimulation [2] | viability decrease [3] | tube area decrease [4] | GLP1 secretion stimulation [5] | inhibition of viability [6] | viability decrease (inhibition) [7] | viability decrease (inhibition) [8] | inhibition [9] | parasite load remaining [10] | viability [10]
1 | NCCCC[C@H](N[C@@H](CCc1ccccc1)C(=O)O)C(=O)N1CCC[C@H]1C(=O)O | 0.4% (inactive) | 0.9% | -0.8% (inactive) | -3.9% (inactive) | -7.9% (inactive) | 0.3% (inactive) | -5.23% (inactive) | 9.9% (inactive) | -8% (inactive) | -2.78% (inactive) |  | 
2 | C=C[C@@]1(C)CC(=O)[C@]2(O)[C@@]3(C)[C@@H](O)CCC(C)(C)[C@@H]3[C@H](O)[C@H](OC(C)=O)[C@@]2(C)O1 | 1.1% (inactive) | 0.6% | 3.6% (inactive) | -20.2% (inactive) | -41% (inactive) | 5% (inactive) | 17.1% (inactive) | 56.2% (active) | -16.6% (inactive) | 14.7% (inactive) |  | 
3 | O=C1c2ccccc2C(=O)c2c1ccc(O)c2O | 1.2% (inactive) | 0.3% | -2% (inactive) | 45.6% (inactive) | -9.9% (inactive) | -3.8% (inactive) | 9.2% (inactive) | 112% (active) | 65.7% (active) | 1.17% (inactive) |  | 
4 | CC(=O)OCC(=O)[C@@]1(O)[C@H](OC(C)=O)C[C@H]2[C@@H]3CCC4=CC(=O)C=C[C@]4(C)[C@@]3(F)[C@@H](O)C[C@@]21C | 0.9% (inactive) | 1.1% | 2.1% (inactive) | -9% (inactive) | -8.6% (inactive) | 2.4% (inactive) | -8.2% (inactive) | 18.4% (inactive) | -14.1% (inactive) | 14.6% (inactive) |  | 
5 | Cc1cccc(N(C)C(=S)Oc2ccc3ccccc3c2)c1 | -0.1% (inactive) | 1.3% | 0.4% (inactive) | 50% (active) | -39% (inactive) | -2.7% (inactive) | 58.6% (active) | 35.1% (inactive) | 56.8% (active) | 6.26% (inactive) |  | 
6 | CN1[C@@H]2CC[C@H]1CC(OC(=O)C(O)c1ccccc1)C2 (stereo partly drawn) | -0.1% (inactive) | -2.6% | 3.1% (inactive) | 15% (inactive) | -13.1% (inactive) | 1% (inactive) | 28% (inactive) | 22.2% (inactive) | -0.2% (inactive) | -3.32% (inactive) |  | 
7 | CC(=O)Oc1cccc2c1C(=O)c1c(OC(C)=O)cc(C(=O)O)cc1C2=O | 3.2% (inactive) | 3.4% | 1.8% (inactive) | 106% (active) | 6.3% (active) | -2% (inactive) | 100% (active) | 59.1% (active) | 64.3% (active) | -1.78% (inactive) |  | 
8 | Cc1ccc(C(=O)c2ccc(CC(=O)O)n2C)cc1 | 5.9% (inactive) | 3.5% | 0.4% (inactive) | -13.7% (inactive) | -2.5% (inactive) | 3.1% (inactive) | -3.2% (inactive) | -14.3% (inactive) | 4.3% (inactive) | 9.71% (inactive) |  | 
9 | CC(=O)Nc1cccc(O)c1 | -0.7% (inactive) | 2.5% | 1.1% (inactive) | -1.55% (inactive) | -19.6% (inactive) | -0.3% (inactive) | -14.5% (inactive) | 32.8% (inactive) | 4.35% (inactive) | 11.9% (inactive) |  | 
10 | CC(C)(Sc1cc(C(C)(C)C)c(O)c(C(C)(C)C)c1)Sc1cc(C(C)(C)C)c(O)c(C(C)(C)C)c1 | 4.3% (inactive) | 6% | 3.7% (inactive) | -20.3% (inactive) | -25% (inactive) | 0.8% (inactive) | 1.57% (inactive) | 9.4% (inactive) | 37.1% (inactive) | 6.05% (inactive) |  | 
11 | COc1ccc(C2C(=O)c3ccccc3C2=O)cc1 | 1.8% (inactive) | 1.4% | 0.7% (inactive) | 48.4% (inactive) | -33.4% (inactive) | -6% (inactive) | 35.2% (inactive) | 22.1% (inactive) | 11% (inactive) | -16% (inactive) | 126% (inactive) and 58.9% (inactive) | 68.9% and 89%
12 | Oc1c(I)cc(I)c2cccnc12 | 0.7% (inactive) | 1% | 0.55% (inactive) | 102% (active) | 108% (active) | -3.1% (inactive) | 89.9% (active) | 147% (active) | 96.2% (active) | -4.02% (inactive) | 92.2% (inactive) and 20.2% (inactive) | 77.1% and 92.8%
13 | Cc1cc(O)cc(C)c1Cl | -0.1% (inactive) | 2% | 2% (inactive) | -11% (inactive) | -5.3% (inactive) | -2% (inactive) | 18.1% (inactive) | 28.5% (inactive) | 9.3% (inactive) | 0.336% (inactive) | 69.1% (inactive) and 37.2% (inactive) | 76.7% and 78.6%
14 | Cc1c(N(C)C)c(=O)n(-c2ccccc2)n1C | 2.9% (inactive) | 0.6% | 0.4% (inactive) | -152% (inactive) | 8.4% (inactive) | -1.9% (inactive) | -13.5% (inactive) | -4.8% (inactive) | -6.4% (inactive) | 13.9% (inactive) | 18.2% (inactive) and 103% (inactive) and 38% (inactive) | 52.4% and 97.7% and 84.1%
